Hits are enriched below; roughly 7.3% of the tested compounds scored in any of these assays.
AmpC inh no detg = blocks E. coli AmpC beta-lactamase in detergent-free assay; P00811; Potency, µM (doses to about 57.1 µM), for inactives: at the top dose activity change, negative = inhibition, usual class: inhibitors; AmpC nitrocefin hydrolysis, absorbance 480 nm, 0.0001% Triton; 330,000 compounds, 0.52% hits;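 also: potency is read from the fitted curve at half-maximal effect; plate controls were no compound for no effect and no enzyme for full effect; nearly all actives have a fitted effect of over 20% in size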
Target sequence (P00811 whole entry, looked up): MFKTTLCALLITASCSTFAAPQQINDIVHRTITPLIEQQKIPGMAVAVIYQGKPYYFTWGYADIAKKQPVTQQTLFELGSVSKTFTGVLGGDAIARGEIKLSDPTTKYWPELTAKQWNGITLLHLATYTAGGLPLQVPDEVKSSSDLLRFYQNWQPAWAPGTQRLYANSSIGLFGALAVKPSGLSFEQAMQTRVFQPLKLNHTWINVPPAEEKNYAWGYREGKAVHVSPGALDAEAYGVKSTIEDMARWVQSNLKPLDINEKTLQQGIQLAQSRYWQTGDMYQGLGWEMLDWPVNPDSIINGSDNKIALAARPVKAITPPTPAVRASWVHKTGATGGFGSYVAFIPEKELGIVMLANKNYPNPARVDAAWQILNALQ
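AmpC (5.3 nM in the dispensed reagent) in 20 mM phosphate pH 7.0 with 0.01% (detergent screen) or 0.0001% Triton X-100 was preincubated with compounds for 15 min at room temperature. Nitrocefin was then added from an 800 uM solution, and hydrolysis was followed at 480 nm.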
HCV inhibitor = blocks hepatitis C virus. AID 651820. Huh7.5.1 HCVcc-Cre infection, luciferase reporter, 44 h. Potency, µM (top dose mostly 41.8 µM), for inactives: at the highest dose activity change, negative = inhibition, most hits filed as inhibitors. 340,000 compounds, 3.4% hits; also: potency is read from the fitted curve at half-maximal effect
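Infectious HCV cell culture screen: compound-treated cells (1,000/well, pre-plated 4 h) are infected with HCVcc-Cre at roughly 0.5 moi and grown 44 h. Infection is quantified by luciferase signal after 15 min substrate incubation at room temperature.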
AmpC detergent = blocks E. coli AmpC beta-lactamase in detergent assay; 370,000 compounds, 0.041% hits; AmpC hydrolysis of nitrocefin, absorbance 480 nm, 0.01% Triton; P00811; Potency, µM (highest dose often 114 µM), inactives show top-dose activity change, negative = inhibition, hits mostly inhibitors;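 also: potency is read from the fitted curve at half-maximal effect; 0% = no-compound wells and -100% = no-enzyme wells; nearly all actives have a fitted effect of over 25% in size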
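AmpC (5.3 nM in the dispensed reagent) in 20 mM phosphate pH 7.0 with 0.01% (detergent screen) or 0.0001% Triton X-100 was preincubated with compounds for 15 min at room temperature. Nitrocefin was then added from an 800 uM solution, and hydrolysis was followed at 480 nm.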
HCMV antiviral = inhibitors of human cytomegalovirus. 410,000 compounds, 4.5% hits. activity change, negative = inhibition, % at 57.5 µM. AID 1259415. HFF cells, HCMV-luciferase reporter, 72 h; hits give low values; in the data active = activity change below about -60%; inconclusive = no clear call, values can overlap the other calls; inactive = above about -39%
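Two-dose cell screen: HFF monolayers treated with compounds and infected with luciferase-expressing HCMV at 1 PFU/cell, 72 h at 37C, then lysed for luciferase measurement.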
FMDV inh = blocks foot and mouth disease virus; 410,000 compounds, 1.2% hits; FMDV antiviral cell-based qHTS; Potency, µM (doses to about 57.9 µM), for the others: at the highest dose activity change, negative = inhibition, most hits filed as inhibitors; calls by dose curve; tested in HEK293T cells; also: read-out not given here; potency is read from the fitted curve at half-maximal effect; nearly all actives have a fitted effect of over 45% in size
* = called active by the depositor; ? = inconclusive; / = no result shown; [ ] = remark or other dose. Unless noted, calls follow the shape of the dose curve; as a rule, active = well fitted curve in the direction sought with a large enough effect; inconclusive = small, poorly fitted or top-dose-only effect, or another doubt; inactive = no such curve, though single readings can be large; an effect the other way counts as inactive or inconclusive. Unless noted, % is scaled to controls: 0 for no effect and ±100 for the full control effect.

SMILES	AmpC inh no detg	HCV inhibitor	AmpC detergent	HCMV antiviral	FMDV inh
Oc1cccc(C(=S)N2CCCCC2)c1	-19%	-11%	-6%	?	-10%
CCCN(C(=O)c1cc2c(=O)oc3ccccc3c2s1)c1ccccc1C	/	/	8%	-9	40µM*
CCC(C)[C@H]1CNCCN1CCC12CC3CC(CC(C3)C1)C2 (some centres undefined)	41%	-4%	0%	2	-13%
COc1ccc2c(CNCCc3ccccc3OC)c(C(=O)O)n(Cc3ccc(F)cc3Cl)c2c1	/	/	-3%	-108*	-5%
COc1cc([C@@H]2c3cc4c(cc3[C@@H](O[C@@H]3O[C@@H]5CO[C@@H](C)O[C@H]5[C@H](O)[C@H]3O)[C@H]3COC(=O)[C@H]23)OCO4)cc(OC)c1O	/	?	/	-99*	0%
O=C1C2C3CC4C5C3C1C5C1(SCCS1)C42 (centres undefined)	/	/	/	-87*	5%
O=C(Nc1ccc2c(c1)OCCO2)c1c(Cl)cccc1Cl	/	/	/	-85*	24%
COc1ccc2c(CNC3CCCCCC3)c(C(=O)O)n(Cc3ccc(C)cc3)c2c1	/	/	0%	11	-16%
S=C(NCc1ccco1)Nc1ccc(Br)cc1Cl	-38%	-3%	0%	-28	59%
CCOc1ccccc1N(CC(=O)Nc1c(C)n(C)n(-c2ccccc2)c1=O)S(=O)(=O)c1ccccc1	51%	9%	-3%	-78*	11%
CCOc1ccc(N(CC(=O)Nc2c(C)n(C)n(-c3ccccc3)c2=O)S(=O)(=O)c2ccc(F)cc2)cc1	58%	/	1%	-66*	1%
CCOC(=O)C1(Cc2cccc(F)c2)CCN(Cc2ccon2)CC1	23%	7%	3%	-38	-26%
CCOc1ccccc1Nc1nnc(SCC(=O)N2CCCC2)s1	-12%	25µM*	-6%	141	18%
Cc1cccc(N2CCN(C(=O)COc3ccc4ccc(=O)oc4c3)CC2)c1C	25%	11µM*	-14%	?	?
Cc1cccc(N(C)S(=O)(=O)c2cc3[nH]c(=O)c(=O)[nH]c3cc2C)c1	/	/	10%	4	-8%
COc1ccc(/C=C(\C#N)C(=O)OCC(=O)NCc2ccccc2OC)cc1	32µM*	8%[8.37 µM]	?	17	18%
CC(=O)CCC(=O)NC1CCCc2c1cnn2-c1ccc(C(C)(C)C)cc1 (centres undefined)	144%	?	?	?	?
CN1CCN(S(=O)(=O)c2cccc(C(=O)Nc3ccccc3N3CCOCC3)c2)CC1	1%	14%	-10%	-31	-5%
COC(=O)c1ccccc1NC(=S)NC(=O)c1ccccc1C	-59%	/	40µM*	-8	-17%
CN(C)N=C1c2cc(S(=O)(=O)N(C)C)ccc2-c2ccc(S(=O)(=O)N(C)C)cc21	95%	?	0%	0	-12%
C[C@]12C(=O)N(c3ccc(Cl)cc3)C(=O)N1[C@@H]1c3ccccc3OC[C@@H]1[C@H]2c1ccccc1	/	?	/	-37	-18%
COc1ccc(C(C)=NOC(=O)c2c(-c3ccccc3Cl)noc2C)cc1CN1CCOCC1	/	/	/	-60*	?
COc1cc(NS(=O)(=O)c2ccc3c(c2)oc(=O)n3C)cc(OC)c1OC	-13%	10µM*	?	?	-24%
CCn1c2ccccc2c2cc(/C=N/NC(=O)c3cccc(C)c3)ccc21	-17%	?	2%	20	-10%
CNc1nc(NCc2ccccc2)c2ccccc2n1	-36%	11µM*	?	28	-18%
Oc1cc(-c2nc3ccccc3s2)cc2c1OCCN(Cc1cn[nH]c1-c1ccc(Cl)cc1)C2	/	/	/	/	10%
Cc1cc2c(cc1NS(=O)(=O)c1cccc(C#N)c1)n(C)c(=O)c(=O)n2C	/	/	7%	22	2%
CCC(C(=O)N1CCN(C(=O)c2ccco2)CC1)c1ccccc1 (centres undefined)	0%	-6%	-12%	32	0%
CC(C)C[C@@H](CN=[N+]=[N-])N1CCN(C)CCC1=O	3%	7%	-14%	-62*	-8%
C/C(=N\O)c1ccc2c(c1)OCCO2	-2%	6%	0%	0	2%
